The text below walks through data of publication PMC9911399, “Two distinct binding modes provide the RNA-binding protein RbFox with extraordinary sequence specificity”.

Numbering of substitutions follows the chain as printed; changes in the protein carry UniProt numbers. In all, about 16,000 sequences were measured (“ka relative to ugcaugu”: median about 0.0091, highest 2% from about 0.032 on). Many of the other results were omitted from the sample, so the highest values are more common in it than they were.

T1: RBFOX1 RRM (Homo sapiens, UniProt Q9NWB1 109-208)
T1 sequence: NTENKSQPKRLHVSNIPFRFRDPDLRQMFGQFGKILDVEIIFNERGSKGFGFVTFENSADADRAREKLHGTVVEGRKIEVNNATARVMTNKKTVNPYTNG

B1: UCAGACC (DNA:RNA)
RNA: GGGAGACCGGAAUUCAGAUUGUCCUCAGACCUUAAAUCCCGUCGUAGCCACCA
DNA 1: CAATCTGAATTCCGGTCTCCC
DNA 2: TGGTGGCTACGACGGGATT
B2: UGAGCUA (DNA:RNA)
RNA: B1 RNA with C26G, A29C, C30U, C31A
DNA 1: CAATCTGAATTCCGGTCTCCC
DNA 2: TGGTGGCTACGACGGGATT
B3: UAGAGGG (DNA:RNA)
RNA: B1 RNA with C26A, A27G, G28A, A29G, C30G, C31G
DNA 1: CAATCTGAATTCCGGTCTCCC
DNA 2: TGGTGGCTACGACGGGATT
B4: AACACAA (DNA:RNA)
RNA: GGGAGACCGGAAUUCAGAUUGUCCAACACAAUUAAAUCCCGUCGUAGCCACCA
DNA 1: CAATCTGAATTCCGGTCTCCC
DNA 2: TGGTGGCTACGACGGGATT
B5: GAGAUCC (DNA:RNA)
RNA: B4 RNA with A25G, C27G, C29U, A30C, A31C
DNA 1: CAATCTGAATTCCGGTCTCCC
DNA 2: TGGTGGCTACGACGGGATT
B6: UCUGUUC (DNA:RNA)
RNA: B1 RNA with A27U, A29U, C30U
DNA 1: CAATCTGAATTCCGGTCTCCC
DNA 2: TGGTGGCTACGACGGGATT
B7: GAGGGGG (DNA:RNA)
RNA: B4 RNA with A25G, C27G, A28G, C29G, A30G, A31G
DNA 1: CAATCTGAATTCCGGTCTCCC
DNA 2: TGGTGGCTACGACGGGATT
B8: UGGCUUG (DNA:RNA)
RNA: B1 RNA with C26G, A27G, G28C, A29U, C30U, C31G
DNA 1: CAATCTGAATTCCGGTCTCCC
DNA 2: TGGTGGCTACGACGGGATT
B9: UGGCGUG (DNA:RNA)
RNA: B1 RNA with C26G, A27G, G28C, A29G, C30U, C31G
DNA 1: CAATCTGAATTCCGGTCTCCC
DNA 2: TGGTGGCTACGACGGGATT
B10: UUGCUGG (DNA:RNA)
RNA: B1 RNA with C26U, A27G, G28C, A29U, C30G, C31G
DNA 1: CAATCTGAATTCCGGTCTCCC
DNA 2: TGGTGGCTACGACGGGATT
B11: GGCUGGU (DNA:RNA)
RNA: B4 RNA with A25G, A26G, A28U, C29G, A30G, A31U
DNA 1: CAATCTGAATTCCGGTCTCCC
DNA 2: TGGTGGCTACGACGGGATT
B12: UGGCUGG (DNA:RNA)
RNA: B1 RNA with C26G, A27G, G28C, A29U, C30G, C31G
DNA 1: CAATCTGAATTCCGGTCTCCC
DNA 2: TGGTGGCTACGACGGGATT
B13: UCCUGGC (DNA:RNA)
RNA: B1 RNA with A27C, G28U, A29G, C30G
DNA 1: CAATCTGAATTCCGGTCTCCC
DNA 2: TGGTGGCTACGACGGGATT
B14: UGGCGUA (DNA:RNA)
RNA: B4 RNA with A25U, A26G, C27G, A28C, C29G, A30U
DNA 1: CAATCTGAATTCCGGTCTCCC
DNA 2: TGGTGGCTACGACGGGATT
B15: UGGCGUC (DNA:RNA)
RNA: B1 RNA with C26G, A27G, G28C, A29G, C30U
DNA 1: CAATCTGAATTCCGGTCTCCC
DNA 2: TGGTGGCTACGACGGGATT
B16: CGGCUGG (DNA:RNA)
RNA: GGGAGACCGGAAUUCAGAUUGUCCCGGCUGGUUAAAUCCCGUCGUAGCCACCA
DNA 1: CAATCTGAATTCCGGTCTCCC
DNA 2: TGGTGGCTACGACGGGATT
B17: GCUGGUU (DNA:RNA)
RNA: B1 RNA with U25G, A27U, A29G, C30U, C31U
DNA 1: CAATCTGAATTCCGGTCTCCC
DNA 2: TGGTGGCTACGACGGGATT
B18: GUGCUGG (DNA:RNA)
RNA: B16 RNA with C25G, G26U
DNA 1: CAATCTGAATTCCGGTCTCCC
DNA 2: TGGTGGCTACGACGGGATT
B19: UGGCUUC (DNA:RNA)
RNA: B16 RNA with C25U, G30U, G31C
DNA 1: CAATCTGAATTCCGGTCTCCC
DNA 2: TGGTGGCTACGACGGGATT
B20: GCUAGGA (DNA:RNA)
RNA: B4 RNA with A25G, A26C, C27U, C29G, A30G
DNA 1: CAATCTGAATTCCGGTCTCCC
DNA 2: TGGTGGCTACGACGGGATT
B21: UCAGCGA (DNA:RNA)
RNA: B1 RNA with A29C, C30G, C31A
DNA 1: CAATCTGAATTCCGGTCTCCC
DNA 2: TGGTGGCTACGACGGGATT
B22: ACCACAA (DNA:RNA)
RNA: B4 RNA with A26C
DNA 1: CAATCTGAATTCCGGTCTCCC
DNA 2: TGGTGGCTACGACGGGATT
B23: GUCGAGG (DNA:RNA)
RNA: B16 RNA with C25G, G26U, G27C, C28G, U29A
DNA 1: CAATCTGAATTCCGGTCTCCC
DNA 2: TGGTGGCTACGACGGGATT
B24: GACCCGU (DNA:RNA)
RNA: B4 RNA with A25G, A28C, A30G, A31U
DNA 1: CAATCTGAATTCCGGTCTCCC
DNA 2: TGGTGGCTACGACGGGATT
B25: AGAUGGC (DNA:RNA)
RNA: B16 RNA with C25A, G27A, C28U, U29G, G31C
DNA 1: CAATCTGAATTCCGGTCTCCC
DNA 2: TGGTGGCTACGACGGGATT
B26: CGCUGGA (DNA:RNA)
RNA: B16 RNA with G27C, C28U, U29G, G31A
DNA 1: CAATCTGAATTCCGGTCTCCC
DNA 2: TGGTGGCTACGACGGGATT
B27: GCUAUGG (DNA:RNA)
RNA: B16 RNA with C25G, G26C, G27U, C28A
DNA 1: CAATCTGAATTCCGGTCTCCC
DNA 2: TGGTGGCTACGACGGGATT
B28: CACCGAC (DNA:RNA)
RNA: B4 RNA with A25C, A28C, C29G, A31C
DNA 1: CAATCTGAATTCCGGTCTCCC
DNA 2: TGGTGGCTACGACGGGATT
B29: GGAAGCG (DNA:RNA)
RNA: B16 RNA with C25G, G27A, C28A, U29G, G30C
DNA 1: CAATCTGAATTCCGGTCTCCC
DNA 2: TGGTGGCTACGACGGGATT
B30: CUCUACU (DNA:RNA)
RNA: B1 RNA with U25C, C26U, A27C, G28U, C31U
DNA 1: CAATCTGAATTCCGGTCTCCC
DNA 2: TGGTGGCTACGACGGGATT
B31: GUCAUUG (DNA:RNA)
RNA: B4 RNA with A25G, A26U, C29U, A30U, A31G
DNA 1: CAATCTGAATTCCGGTCTCCC
DNA 2: TGGTGGCTACGACGGGATT

This assay deals with T1, RBFOX1 RRM. The assay can be described thus: EMSA; HiTS-Eq, 1 nM pool, 10 min; buffer printed only for the single-RNA assays: 10 mM Tris pH 7.5, 150 mM NaCl, 3.4 mM EDTA, 0.001% NP-40, 30 C. The conditions noted are these: tags: His6 N-terminal (pET28a); label: 5' 32P. Summed up: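 A pool of RNA with 7 randomized nucleotides, 5′-radiolabelled and with DNA-annealed flanks, was equilibrated at 1 nM for 10 min in 50 µL with purified RbFox RRM, wild type or mutant, across increasing protein concentrations. Free RNA was separated by 8% native PAGE, excised, reverse-transcribed, barcoded by PCR and sequenced. Relative association constants were obtained from read-count changes of each RNA species versus the control reaction and normalised to the cognate motif.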
With B1, the binding signal is 0.00454 KA relative to UGCAUGU.

For the molecule B2, the binding signal was 0.015 KA relative to UGCAUGU.

With B3, the binding signal is 0.00669 KA relative to UGCAUGU.

On to B4, for which the binding signal is 0.00155 KA relative to UGCAUGU.

For B5, the binding signal was 0.0136 KA relative to UGCAUGU.

As for B6, the binding signal is 0.0184 KA relative to UGCAUGU.

Take B7: the binding signal is 0.0168 KA relative to UGCAUGU.

Consider B8, for which the binding signal was 0.0526 KA relative to UGCAUGU.

Regarding B9, the binding signal is 0.0332 KA relative to UGCAUGU.

Turning to B10, the binding signal was 0.0302 KA relative to UGCAUGU.

In the case of B11, the binding signal is 0.0324 KA relative to UGCAUGU.

Regarding B12, the binding signal is 0.0415 KA relative to UGCAUGU.

Turning to B13, the binding signal was 0.0109 KA relative to UGCAUGU.

As for B14, the binding signal is 0.0143 KA relative to UGCAUGU.

Consider B15, for which the binding signal is 0.0251 KA relative to UGCAUGU.

Regarding B16, the binding signal was 0.0236 KA relative to UGCAUGU.

As for B17, the binding signal was 0.0289 KA relative to UGCAUGU.

Regarding B18, the binding signal was 0.0295 KA relative to UGCAUGU.

B19: the binding signal is 0.0201 KA relative to UGCAUGU.

For the molecule B20, the binding signal is 0.00693 KA relative to UGCAUGU.

For B21, the binding signal was 0.00561 KA relative to UGCAUGU.

On to B22, for which the binding signal is 0.00102 KA relative to UGCAUGU.

B23: the binding signal is 0.0114 KA relative to UGCAUGU.

As for B24, the binding signal was 0.00715 KA relative to UGCAUGU.

Turning to B25, the binding signal was 0.0111 KA relative to UGCAUGU.

Consider B26, for which the binding signal was 0.00997 KA relative to UGCAUGU.

In the case of B27, the binding signal is 0.0134 KA relative to UGCAUGU.

Take B28: the binding signal is 0.00223 KA relative to UGCAUGU.

For the molecule B29, the binding signal was 0.0177 KA relative to UGCAUGU.

Consider B30, for which the binding signal was 0.00629 KA relative to UGCAUGU.

Regarding B31, the binding signal was 0.0126 KA relative to UGCAUGU.
